Assay outcomes as filed in PubChem BioAssay.
NadD block = inhibitors of S. aureus NadD, primary screen, biochemical, colorimetric, uHTS; AID 602399, 2012; purified NadD enzyme, colorimetric absorbance read-out; inhibition, % at 20 µM; 0.78% of 360,000 active; Nicotinate-nucleotide adenylyltransferase NadD (Staphylococcus aureus N315); in the data active means inhibition above about 26%
MPTP block = mitochondrial permeability transition pore inhibitors, primary screen, biochemical, isolated mouse mitochondria, absorbance. inhibition, % at 10 µM. Ca2+ swelling absorbance, 30 min. 1.4% of 360,000 active. AID 602449, 2012;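 active means inhibition of 50% or more, scaled per plate between neutral and stimulator controls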;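 further: 0% = DMSO wells given calcium and 100% = 1 mM EGTA wells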
TAG inh = inhibitors of triacylglycerol accumulation, primary screen, cell-based, uHTS, fluorescence, H9c2 | H9c2 cells, Nile Red lipid (TAG) fluorescence; cells loaded with 200 µM oleic acid | inhibition, % at 12.5 µM | 0.66% of 230,000 active | AID 651582, 2012;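 active means pattern-corrected inhibition of lipid staining of at least 50% with the nuclear-stain viability signal not falling by more than 50%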;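 further: 0% = DMSO wells and 100% = triacsin C control wells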
aDG glyco up = activators of alpha-DG glycosylation, primary screen, uHTS, Pro5-aDG cells, AlphaScreen | alpha-DG glycosylation AlphaScreen (IIH6); 0% Pro5, 100% B10-LARGE cell signal | activation, % at 10 µM | 0.22% of 360,000 active | AID 624168, 2012;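 active means activation of at least 8% versus controls, or a plate z-score of at least 8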;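 further: Pro5 are CHO cells carrying HIG-tagged alpha-DG that lacks glycosylation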
MPTP counter = fluorescence retest of MPTP screen hits in isolated mitochondria, single concentration; shares compounds with MPTP block; inhibition, % at 10 µM; 78% of 5,000 active; AID 624504, 2012; membrane potential, Rhodamine 123 fluorescence; in the data active means inhibition above about 22%;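 further: 0% = DMSO vehicle and 100% = positive control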
MPTP abs DR = mitochondrial permeability transition pore inhibitors, dose response, biochemical, absorbance, uHTS hits | shares compounds with MPTP block | isolated mitochondria swelling | IC50, µM | 58% of 780 active; in the data active means IC50 below about 20 µM
MPTP cs DR = fluorescent counter-screen in isolated mitochondria, dose response, counter-screen for MPTP inhibitor project, biochemical, fluorescence, uHTS hits; 49% of 780 active; shares compounds with MPTP block; IC50, µM; isolated mitochondria counterscreen, fluorescence read-out; in the data active means IC50 below about 80 µM
Numbers without * were called inactive; i = inactive; · = no result shown. Compounds with a hit are over-represented: about 2.7% of the library has one in this group of screens.

SMILES | NadD block | MPTP block | TAG inh | aDG glyco up | MPTP counter | others
Cc1cc(Oc2ccccc2)nc(SCC(=O)Nc2ccc(Cl)c(Cl)c2)n1 | 6 | 73* | · | 1 | 72*
O=C(CSc1nc2ccccc2s1)Nc1ccc(N2CCOCC2)c(Cl)c1 | 11 | 90* | -23 | 0 | 83*
Cc1ccc(NC(=O)CSc2nc(N)cc(=O)[nH]2)cc1S(=O)(=O)N1CCCCC1 | 5 | 0 | -5 | 0 | ·
O=C(CN(C(=O)c1ccc(Cl)cc1)C1CCCCC1)Nc1ccc(Cl)c([N+](=O)[O-])c1 | 16 | 64* | · | 3 | 86*
O=[N+]([O-])c1ccc2[nH]c3c(c2c1)CCCC3 | 0 | 72* | · | 1 | 71*
CCC1CCCCN1S(=O)(=O)c1ccc(NC(=O)c2ccncc2)cc1 (configuration not stated) | -5 | 75* | -14 | 3 | 89*
c1ccc(OCCCCn2cnc3ccccc32)cc1 | 7 | 0 | -4 | 0 | ·
C=CCn1c(=O)/c(=C\c2ccccn2)s/c1=C(/C#N)C(=O)NCC1CCCO1 (configuration not stated) | -1 | -1 | · | 0 | ·
CN(C)C(=O)c1ccc2c(c1[N+](=O)[O-])C(=O)c1ccccc1C2=O | 7 | 1 | 3 | 1 | ·
N#Cc1c(NC(=O)c2ccccc2Cl)n(Cc2ccccc2)c2nc3ccccc3nc12 | 32* | 51* | · | 1 | 51*
Cc1ccc(S(=O)(=O)N2CCN(c3ncnc4sccc34)CC2)cc1C | 4 | 90* | -21 | 2 | 94*
COc1ccc2[nH]c3c(c2c1)CCN1C(=O)C(CC(=O)NCCCN(C)C)C[C@H](C(=O)N2CCCCC2)[C@@]31CCc1ccccc1 (some centres not stated) | -8 | -2 | 13 | 0 | ·
Cc1cc(C(=O)CSc2n[nH]c(N)n2)c(C)n1-c1cc(F)ccc1F | 3 | 59* | 12 | 0 | 3 | MPTP cs DR=>80
O=C(COc1ccccc1C(=O)O)Nc1nc2ccc([N+](=O)[O-])cc2s1 | 3 | 94* | -1 | 0 | 83*
Cc1nc2ccc(NS(=O)(=O)c3ccc(C)c(C)c3)cc2s1 | 1 | 96* | -29 | 1 | 94*
Cc1cccc(C(=O)Nc2ccc(C(=O)Nc3ccc(O)cc3)cc2)c1 | 1 | 1 | 11 | 0 | ·
CCn1cc(CN2CCC(C(=O)Nc3cccc(-c4cccc(OC)c4)c3)CC2)cn1 | -1 | 0 | 20 | 0 | ·
O=C(COc1ccccc1)N/N=C/c1ccc([N+](=O)[O-])o1 | 11 | 3 | · | 5 | ·
CCOc1ccc2nc(NC3=NC(C)(C)C=C(C)N3)nc(C)c2c1 | -1 | 86* | 3 | 0 | 85*
Cc1cc(NC(=O)Nc2cccc(C(F)(F)F)c2)n(C)n1 | 0 | 72* | -2 | 0 | 77*
O=C(COC(=O)/C=C/c1ccccc1Cl)NC1CC1 | -2 | -1 | 5 | 0 | ·
COc1ccc(NC(=O)Nc2ccon2)cc1OC | 0 | 0 | -1 | 0 | ·
COCCCNC(=O)c1cc2cc(Br)ccc2oc1=O | -3 | -2 | -15 | 0 | ·
CC(OC(=O)c1ccc2c(c1)S(=O)(=O)c1ccccc1C2=O)C(N)=O (configuration not stated) | 1 | -2 | · | 0 | ·
Cc1ccc(Nc2nc(N)c([N+](=O)[O-])c(N3CCCC(C)C3)n2)cc1C (configuration not stated) | 6 | 55* | · | 0 | -9 | MPTP abs DR=i;MPTP cs DR=70*
Cc1cc(/C=N/n2c(COc3ccccc3)nc3ccccc3c2=O)c(O)c([N+](=O)[O-])c1 | 22 | 79* | 4 | 0 | 33*
O=[N+]([O-])c1ccc(Nc2ccc3ccccc3c2)nc1 | -4 | 78* | · | 0 | 59*
O=S(=O)(Nc1cc(Cl)ccc1-n1cncn1)c1cc(Br)ccc1Br | 5 | 66* | 1 | 0 | 93*
CCc1ccc(OCC(=O)NC(NC(=S)Nc2ccc(C)cc2C)C(Cl)(Cl)Cl)cc1 (configuration not stated) | 5 | 0 | 4 | 0 | ·
